TexasRed fluor: alters Texas Red total fluorescence, flagging assay interference; TRb/SRC2 Texas Red total fluorescence interference; Potency, µM (doses to about 106 µM), inactives show top-dose fluorescence change, negative = quenching; actives 0.29% (n = 280,000); AID 1479; active = well fitted curve in either direction with a large enough effect; inconclusive = small, poorly fitted or top-dose-only effect; note: potency is the fitted concentration of half-maximal effect
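Human TRβ ligand-binding domain (0.6 uM) and Texas Red SRC2 peptide (20 nM) in Tris buffer with 1 uM T3 and 5% DMSO were incubated with pinned compound for 5 hr at ambient temperature. Total fluorescence was computed as S + 2P (555/632 nm).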
Tau fibril FP: tau fibrillization inhibition (FP). Potency, µM (top dose mostly 57.7 µM), for the others: top-dose activity, negative = inhibition, actives largely listed as inhibitors. K18 P301L tau heparin fibrillization, Alexa594 FP, 6 h. actives 0.39% (n = 280,000); note: potency is the fitted concentration of half-maximal effect; nearly all actives have a fitted effect of over 55% in size
Target sequence (P10636 561-689 P618L limits assumed): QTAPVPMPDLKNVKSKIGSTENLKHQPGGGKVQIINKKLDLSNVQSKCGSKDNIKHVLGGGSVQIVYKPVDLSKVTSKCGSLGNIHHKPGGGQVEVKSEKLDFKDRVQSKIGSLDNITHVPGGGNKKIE
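Human tau K18 […] P301L fragment, 15 uM unlabeled plus 0.24 uM Alexa 594-labeled tau (final), with compound and 20 uM heparin in 100 mM sodium acetate pH 7; 6 hr at 37 C, then Alexa 594 FP read.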
TRb SRC2 PPI: disrupts binding of human TR beta to SRC2. Potency, µM (top dose mostly 106 µM), inactives show at the top dose activity change, negative = inhibition, actives largely listed as inhibitors. P10828. TRbeta-SRC2 peptide binding, fluorescence polarization; receptor liganded with 1 µM T3. AID 1469. actives 0.065% (n = 280,000);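 note: potency is the fitted concentration of half-maximal effect; plate controls were bound peptide for no effect and peptide without receptor for full effect; nearly all actives have a fitted effect of over 50% in size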
Target sequence (P10828 whole entry, looked up): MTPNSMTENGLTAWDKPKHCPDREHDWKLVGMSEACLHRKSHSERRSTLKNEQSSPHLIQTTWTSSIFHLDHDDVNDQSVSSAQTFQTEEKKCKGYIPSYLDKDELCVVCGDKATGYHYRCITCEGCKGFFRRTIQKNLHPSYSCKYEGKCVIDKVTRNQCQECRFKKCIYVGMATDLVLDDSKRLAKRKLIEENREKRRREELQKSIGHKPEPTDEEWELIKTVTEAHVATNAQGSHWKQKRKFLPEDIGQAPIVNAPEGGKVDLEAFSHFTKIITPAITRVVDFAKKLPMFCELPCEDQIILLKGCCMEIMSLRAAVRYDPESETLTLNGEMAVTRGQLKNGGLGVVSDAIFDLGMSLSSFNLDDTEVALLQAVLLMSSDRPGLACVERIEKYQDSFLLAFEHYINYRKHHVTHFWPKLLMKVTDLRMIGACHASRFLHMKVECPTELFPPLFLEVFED
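Polarization signal, normalized between peptide-alone and full complex controls, measured compound effects on T3-liganded human TRb LBD (0.6 uM) binding 20 nM Texas Red SRC2 peptide after 5 hr.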
Tau ThT inhib: tau fibrillization inhibition (ThT binding). recombinant tau K18 P301L, heparin-induced fibrillization, ThT fluorescence. Potency, µM (highest dose often 57.4 µM), inactives show at the highest dose activity, negative = inhibition, usual class: inhibitors. actives 2.1% (n = 270,000). AID 1460; note: potency is the fitted concentration of half-maximal effect; nearly all actives have a fitted effect of over 55% in size
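In this qHTS, human K18 P301L tau is incubated with compound and heparin for 6 hr at 37 C, and Thioflavin T fluorescence then reports fibril load.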
PNC inhibitor: blocks assembly of the perinucleolar compartment | actives 3.1% (n = 140,000) | PC3M PTB-GFP, PNC prevalence imaging, 16 h; active compounds read low | activity change (PNC), negative = inhibition, % at 10 µM | AID 2417;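 active = readout at or below -70, meaning at least 70% loss of cells showing the perinucleolar compartment, a nuclear body marking cancer cells; inconclusive = readout between -30 and a set limit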;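 note: plate controls were DMSO wells for no effect and camptothecin positive control wells for full effect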
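Compounds are pinned in duplicate onto adhered PC3M cells stably expressing GFP-tagged PTB and incubated 16 h at 37 C. Cells are then fixed, nuclei stained with Hoechst, and PNC-positive cells counted.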
Tau fluor cs: counter-screen for tau fibril formation inhibitors; tau K18 P301L Alexa594 fluorescence, heparin fibrillization; actives 0.93% (n = 280,000); Potency, µM (series often up to 57.7 µM), for inactives: top-dose activity change, negative = decrease; note: potency is the fitted concentration of half-maximal effect; nearly all actives have a fitted effect of over 55% in size
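Human tau K18 P301L (15 uM unlabeled, 0.24 uM Alexa 594-labeled) in 100 mM sodium acetate pH 7 with 20 uM heparin, 6 hr at 37 C. ThT 30 uM added, 1 hr ambient; Alexa 594 FP and total fluorescence read at 555/632 nm.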
Numbers without * were called inactive; u = inconclusive; x = no result given; ! = not confirmed by another sample; [ ] = remark or other dose. A selection: hits, their analogues and other compounds. The true share with any hit is near 4.6%. Unless noted, calls come from the whole dose curve; as a rule, active = well fitted curve in the direction sought with a large enough effect; inconclusive = small, poorly fitted or top-dose-only effect, or another doubt; inactive = no such curve, though single readings can be large; an effect the other way counts as inactive or inconclusive. Unless noted, % is set by controls: 0 for no effect and ±100 for the full control effect.

SMILES	TexasRed fluor	Tau fibril FP	TRb SRC2 PPI	Tau ThT inhib	PNC inhibitor	Tau fluor cs
CCOc1ccc(-c2ccc(/C=C3/C(=N)N4C(C)=CSC4=NC3=O)o2)c([N+](=O)[O-])c1	79µM*[quencher]	14%	u	3.2µM*	9	u
O=C(Nc1c(-c2ccccc2)nc2ccccn12)c1ccco1	2%	-1%	6%	0%	-82*	-1%
O=C1CCCCC1c1cccc2ccccc12 (stereo not given)	x	x	x	x	-11	x
COc1ccc(Nc2nc(-c3c[nH]c4ccccc34)cs2)cc1	27%	u	14%	8.9µM*	58	13µM*[quencher]
COc1ccccc1NS(=O)(=O)c1cc([N+](=O)[O-])ccc1N/N=C/c1c[nH]c2ccccc12	-2%	4%	-16%	2.8µM*	-2	-78%
Cc1ccc(/C=N/n2c(-c3ccco3)n[nH]c2=S)s1	1%	5%	11%	-12%	-113*	-4%
c1coc(C2Nc3cccc4cccc(c34)N2)c1	u	u	18%	11µM*	-29	7.9µM*[quencher]
CC1CCN(c2csc3ccc(F)cc3c2=O)CC1	u	14%	9%	u	x	-10%
O=C(/C=C/c1ccco1)NC(=S)Nc1ccccn1	-2%	0%	-16%	u	5	-22%
Cc1c(NC(=O)C(C)OC(=O)c2sc3ccccc3c2Cl)c(=O)n(-c2ccccc2)n1C (stereo not given)	-1%[53 µM]	1%	-3%[53 µM]	2%	-116*	7%
COc1cc(/C=C2\SC(c3ccc(C)cc3)=NC2=O)ccc1O	-6%	u	-2%	14µM*	-95*	u
O=C(Nc1nccs1)c1ccccn1	-1%	-2%	-2%	-4%	x	2%
CNC(=O)CSc1nccn1Cc1ccc(Cl)cc1	1%	5%	1%	-8%	x	-1%
Cc1ccc(S(=O)(=O)N2CCN(C(=O)CN3CCN(C)CC3)C2)cc1	0%	-4%	9%	-11%	-29	-4%
CCOC(=O)c1c(NC(C)=O)c2c3c(sc2n1Cc1nc(-c2ccccc2Cl)oc1C)CCCC3	18µM*[quencher]	-5%	-14%	-7%	x	-7%
Cc1cc(C)c(NC(=O)CSc2nccn2Cc2ccco2)c(C)c1	-4%	-11%	-6%	-11%	x	-7%
O=C(CN(C1CCCCC1)S(=O)(=O)c1ccc(Cl)cc1)NCc1ccncc1	4%	1%	-2%	7%	-100*	-9%
O=C(CCn1c(=O)oc2ccccc21)NC1=NCCS1	2%	u	-2%	-10%	69	-8%
O=[N+]([O-])c1cccc(C2Nc3cccc4cccc(c34)N2)c1	-4%	0%	-12%	u	-24	u
O=C(NCc1ccco1)c1ccc(S(=O)(=O)c2cccc(S(=O)(=O)N3CCOCC3)c2)cc1	-6%	3%	-7%	6%	u	1%
COc1ccc(-c2cc3ncc(C(=O)c4cc([N+](=O)[O-])ccc4O)cn3n2)cc1	4%	8%	-1%	7.1µM*	x	-16%
COc1cc(Cl)c(C)cc1NC(=O)CSc1ccccc1	0%	0%	-1%	-11%	-125*	-12%
COC(=O)c1cc2n(n1)CCN(Cc1cccc(OC)c1)C2=O	-4%	-2%	-9%	1%	x	-2%
Oc1cccc(/C=N/Nc2cccc3cccnc23)c1	-1%	u	1%	14µM*	x	16µM*[quencher]
O=C(CN1C(=O)c2ccccc2S1(=O)=O)NCc1ccccn1	0%	-5%	-3%	-3%	-25	1%
SMILES	TexasRed fluor	Tau fibril FP	TRb SRC2 PPI	Tau ThT inhib	PNC inhibitor	Tau fluor cs
Cn1c2ccccc2c2ncn(CCN3CCOCC3)c(=O)c21	-1%	2%	-18%	2%	-87*	7%
COc1cc(NC(=O)c2nc(-c3ccc(Cl)cc3)n3c2CCCCC3)cc(OC)c1OC	3%	9%	7%	-3%	x	-18%
COc1ccc(OC)c(Nc2nc3ccccc3nc2-n2nc(C)cc2C)c1	1%	u	8%	-10%	x	13µM*[quencher]
Cc1cc(N2CCCCC2)nc(-c2ccc(Br)cc2)n1	1%	-5%	1%	-18%	x	-12%
CCOCC(=O)Nc1ccc(S(=O)(=O)N2CCOCC2)cc1	0%	4%	-9%	-9%	-28	5%
CC(C)OCC1CC(CC(=O)NC(=S)Nc2cccc([N+](=O)[O-])c2)C(=O)O1 (stereo not given)	-2%	4%	-4%	-10%	-100*	-12%
COC(=O)c1cc2cc(NS(=O)(=O)c3ccc(C)cc3)ccc2s1	3%	u	7%	14%	-100*	u
CCN(CC)S(=O)(=O)c1cccc(C(=O)c2c(C)cc3ccccn23)c1	-2%	1%	-9%	3%	-94*	-3%
Cc1nonc1OCCN1CCN(c2ccccc2[N+](=O)[O-])CC1	-1%	-1%	5%	-11%	x	-10%
COc1cc(C2NC(=O)NC(c3ccccc3)=C2C(C)=O)ccc1OCC(=O)O (stereo not given)	-1%	-1%	6%	4%	57	1%
CCCCn1nc(NC(=O)c2cccs2)c2cc3cc(OC)ccc3nc21	0%	14%	2%	-11%	u	u
CCOC(=O)c1ccc(N2CN(CC)CNC2=S)cc1	3%	2%	-3%	0%	16	1%
NS(=O)(=O)c1ccc(N/N=C/c2ccc(O)c(O)c2O)c([N+](=O)[O-])c1	u	5µM*	2%	2µM*	x	2µM*[quencher]
COc1ccc(-c2csc(/C(C#N)=C\c3ccc(OC)c([N+](=O)[O-])c3)n2)cc1	-1%	0%	4%	u	-10	-27%
O=C(O)c1cccc(NC(=O)c2cccc(S(=O)(=O)Nc3cccc(F)c3)c2)c1	0.32µM*[quencher]	2%	u	0%	x	1%
CC(=O)c1ccc(NC(=S)Nc2ccc3cn[nH]c3c2)cc1	-7%	u	-4%	16µM*	x	u
Cc1nc2ccccc2n1CC(O)COc1ccc(C(=O)O)cc1 (stereo not given)	-2%	3%	1%	-7%	x	-2%

High-throughput results (PubChem BioAssay)
